# Source: PubChem BioAssay (NCATS)
# Records with an inconclusive call do not appear. A number with no mark means an inactive call. The source made the active and inactive calls. The call rests on the fitted dose curve; in most records, active means well fitted cell-killing curve with a large enough effect; inconclusive means small, poorly fitted or top-dose-only effect; inactive means flat fitted curve, though single readings scatter.
# Assay: Cellular viability qHTS for adrenocortical cancer (ACC) cell line NCI-H295R (AID 1963990); further: nearly all actives have a fitted effect of over 60% in size;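 on activity change, negative = viability loss: 0% = DMSO only wells and -100% = full killing with cytotoxic reference compound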
# Details: CellTiter-Glo ATP luminescence, 48 h; series mostly up to 46.1 µM; activity change, negative = viability loss: at the top concentration
# Summary of the method: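 Readout: CellTiter-Glo luminescence, 20 min RT. Exposure: 48 h, 37C/5% CO2. Cells: NCI-H295R, ITS-DMEM serum-free. Range: up to 46 uM. Analysis: 4PL fit, IC50 plus efficacy.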
# Potency means the concentration at half of the fitted maximal effect.
Structure (SMILES),Potency,"activity change, negative = viability loss [%]"
Cc1cc(=O)c2c(O)c3c(O)cc(=O)c4c3c3c(cc(O)c1c23)C(C)(C)C=4O,2.24 µM (active),–
CS(=O)(=O)OCCCCOS(C)(=O)=O,inactive,–
Cn1cncc1[C@@](N)(c1ccc(Cl)cc1)c1ccc2c(c1)c(-c1cccc(Cl)c1)cc(=O)n2C,–,-17.7
NC(=O)c1cnc(N[C@@H]2CCCC[C@@H]2N)nc1Nc1cccc(-n2nccn2)c1,25.1 µM (active),–
C[C@@H](Oc1cc(-c2cnn(C3CCNCC3)c2)cnc1N)c1c(Cl)ccc(F)c1Cl,3.16 µM (active),–
CS(=O)(=O)Oc1ccc2c(NC(N)=O)c(C(=O)c3ccc(Cl)cc3Cl)oc2c1,–,-5.28
Cc1c(NC(=O)OC[C@@H]2COCCN2)cn2ncnc(Nc3ccc4c(cnn4Cc4cccc(F)c4)c3)c12,31.6 µM (active),–
